Where “and” joins values, the source holds several entries; their conditions need not be identical. Equal entries are not always repeated. Among all 5,500 compounds or so, about 2,000 (36%) were called active. Not shown: some 18% with an inconclusive outcome. No stated cut-off is given here; in the data, active means normalized growth mostly below about 0.91 (no sharp cut-off); inconclusive means no clear call, values can overlap the other calls; inactive means mostly above about 0.92. This is one part of the list.
Assay: chemical genetic growth profiling, strain panel (AID 1159580);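 further: tested at 20 µM; growth read once vehicle control cultures reached saturation at 30 °C; 1 = growth at the plate median or of vehicle wells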
Conditions: S. cerevisiae deletion strains, growth OD

Measured: normalized growth

CC(=O)NO
0.748 (active) and 1 (inactive): locus YJL095W, strain BCK1, stronger effect = lower value
active: locus YBR021W, strain FUR4, stronger effect = lower value 0.604
inactive: locus YAL013W, strain DEP1, stronger effect = lower value 0.955 | locus YAL021C, strain ccr4, stronger effect = lower value 0.968 | locus YAL026C, strain drs2, stronger effect = lower value 0.997 | locus YAL030W, strain snc1, stronger effect = lower value 0.99 | locus YBL061C, strain skt5, stronger effect = lower value 0.969 | locus YBR009C, strain hhf1, stronger effect = lower value 0.942 | locus YBR023C, strain chs3, stronger effect = lower value 0.964 | locus YBR171W, strain sec66, stronger effect = lower value 0.963 | locus YBR229C, strain ROT2, stronger effect = lower value 1.01 | locus YBR231C, strain swc5, stronger effect = lower value 0.995 | locus YBR279W, strain paf1, stronger effect = lower value 0.973 | locus YCL011C, strain gbp2, stronger effect = lower value 0.949 | locus YCL016C, strain dcc1, stronger effect = lower value 0.937 | locus YCL029C, strain bik1, stronger effect = lower value 0.999 | locus YCL061C, strain MRC1, stronger effect = lower value 0.968 | locus YCL069W, strain vba3, stronger effect = lower value 0.974 | locus YCR088W, strain abp1, stronger effect = lower value 0.979 | locus YDL005C, strain med2, stronger effect = lower value 0.982 | locus YDL035C, strain GPR1, stronger effect = lower value 0.973 | locus YDL040C, strain nat1, stronger effect = lower value 0.979 | locus YDL074C, strain BRE1, stronger effect = lower value 0.977 | locus YDL101C, strain DUN1, stronger effect = lower value 1.02 | locus YDL185W, strain tfp1, stronger effect = lower value 0.992 | locus YDL192W, strain arf1, stronger effect = lower value 0.989 | locus YDR001C, strain nth1, stronger effect = lower value 0.982 | locus YDR069C, strain doa4, stronger effect = lower value 1.01 | locus YDR101C, strain arx1, stronger effect = lower value 1 | locus YDR137W, strain rgp1, stronger effect = lower value 0.948 | locus YDR150W, strain NUM1, stronger effect = lower value 0.991 | locus YDR159W, strain sac3, stronger effect = lower value 1 | locus YDR162C, strain NBP2, stronger effect = lower value 0.997 | locus YDR195W, strain ref2 0.984 | locus YDR297W, strain sur2, stronger effect = lower value 0.977 | locus YDR318W, strain mcm21, stronger effect = lower value 0.998 | locus YDR334W, strain swr1, stronger effect = lower value 0.976 | locus YDR335W, strain msn5, stronger effect = lower value 0.983 | locus YDR388W, stronger effect = lower value 0.984 | locus YDR392W, strain spt3, stronger effect = lower value 0.744 | locus YDR502C, strain sam2, stronger effect = lower value 0.973 | locus YEL003W, strain gim4, stronger effect = lower value 1 | locus YEL037C, strain rad23, stronger effect = lower value 0.977 | locus YEL061C, strain CIN8 (second series), stronger effect = lower value 0.985 | locus YEL061C, strain CIN8, stronger effect = lower value 1.01 | locus YER015W, strain faa2, stronger effect = lower value 0.975 | locus YER016W, strain bim1, stronger effect = lower value 0.996 | locus YER110C, stronger effect = lower value 0.987 | locus YER111C, strain swi4, stronger effect = lower value 0.965 | locus YER155C, strain BEM2 (second series), stronger effect = lower value 0.996 | locus YER155C, strain BEM2, stronger effect = lower value 1.03 | locus YER167W, strain BCK2, stronger effect = lower value 1.02 | locus YFR010W, strain ubp6, stronger effect = lower value 0.974 | locus YGL078C, strain dbp3, stronger effect = lower value 0.997 | locus YGL086W, strain mad1, stronger effect = lower value 0.991 | locus YGL167C, strain pmr1, stronger effect = lower value 0.978 | locus YGL173C, strain kem1, stronger effect = lower value 0.984 | locus YGL227W, strain vid30, stronger effect = lower value 0.974 | locus YGL240W, strain doc1, stronger effect = lower value 0.963 | locus YGL248W, strain PDE1, stronger effect = lower value 0.97 | locus YGL253W, strain hxk2, stronger effect = lower value 0.965 | locus YGR135W, strain pre9, stronger effect = lower value 0.907 | locus YGR252W, strain gcn5, stronger effect = lower value 0.797 | locus YHR013C, strain ard1, stronger effect = lower value 0.888 | locus YHR027C, strain rpn1, stronger effect = lower value 0.999 | locus YHR030C, strain SLT2, stronger effect = lower value 0.94 and 0.998 | locus YHR079C, strain IRE1 (second series), stronger effect = lower value 0.997 | locus YHR079C, strain IRE1, stronger effect = lower value 0.975 | locus YHR094C, strain hxt1, stronger effect = lower value 0.997 | locus YHR129C, strain ARP1, stronger effect = lower value 1 | locus YHR142W, strain chs7, stronger effect = lower value 0.915 | locus YHR200W, strain rpn10, stronger effect = lower value 0.991 | locus YIL066C, strain RNR3, stronger effect = lower value 0.979 | locus YIL073C, strain SPO22, stronger effect = lower value 0.898 | locus YIL125W, strain kgd1, stronger effect = lower value 0.99 | locus YIR030C, strain dcg1, stronger effect = lower value 1 | locus YJL092W, strain hpr5, stronger effect = lower value 0.974 | locus YJL095W, strain BCK1 (second series), stronger effect = lower value 0.98 | locus YJL115W, strain asf1, stronger effect = lower value 0.954 | locus YJL129C, strain trk1, stronger effect = lower value 0.962 | locus YJL134W, strain LCB3, stronger effect = lower value 1.01 | locus YJL154C, strain vps35, stronger effect = lower value 0.983 | locus YJL164C, strain tpk1, stronger effect = lower value 0.966 | locus YJL166W, strain qcr8, stronger effect = lower value 0.931 | locus YJL168C, strain set2, stronger effect = lower value 0.993 | locus YJL187C, strain SWE1 (second series), stronger effect = lower value 0.954
